# According to paper PMC5700166:
# Residue numbers refer to the chain shown, from its start.
# How the values were obtained:
# Experiment in all cases: protein-binding microarray (PBM); PBM: ~300 nM protein, 6 mM HEPES pH 7.8, 80 mM KCl, 0.5 mM EDTA, 0.5 mM EGTA, 6% glycerol, 35 ng/ul poly-dIdC, 1% milk, 1 h, room temperature; Ap Aiptasia and Nv Nematostella (sea anemones) / Co Capsaspora / Aq Amphimedon (sponge) / Dm Drosophila / Hu human; RHD is the Rel homology domain; high values mean tight binding
# Settings in all cases: dsDNA, one strand shown
# GST-Dm-Relish = molecular target: T1, GST-Dm-Relish (Drosophila melanogaster, UniProt Q94527 99-473)
# T1 sequence: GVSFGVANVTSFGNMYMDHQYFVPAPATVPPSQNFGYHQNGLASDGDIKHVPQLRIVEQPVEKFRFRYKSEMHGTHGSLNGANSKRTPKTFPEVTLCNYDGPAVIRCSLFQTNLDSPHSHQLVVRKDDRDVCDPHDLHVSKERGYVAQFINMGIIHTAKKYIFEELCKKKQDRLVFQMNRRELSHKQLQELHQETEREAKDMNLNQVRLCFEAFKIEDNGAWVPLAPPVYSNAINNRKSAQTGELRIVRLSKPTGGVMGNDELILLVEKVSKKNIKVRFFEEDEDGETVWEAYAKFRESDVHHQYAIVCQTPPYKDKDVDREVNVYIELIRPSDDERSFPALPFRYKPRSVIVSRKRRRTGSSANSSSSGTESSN
# GST-Aq-NF-kB = molecular target: T2, GST-Aq-NF-kB (Amphimedon queenslandica, UniProt A9Y5G7 2-389)
# T2 sequence: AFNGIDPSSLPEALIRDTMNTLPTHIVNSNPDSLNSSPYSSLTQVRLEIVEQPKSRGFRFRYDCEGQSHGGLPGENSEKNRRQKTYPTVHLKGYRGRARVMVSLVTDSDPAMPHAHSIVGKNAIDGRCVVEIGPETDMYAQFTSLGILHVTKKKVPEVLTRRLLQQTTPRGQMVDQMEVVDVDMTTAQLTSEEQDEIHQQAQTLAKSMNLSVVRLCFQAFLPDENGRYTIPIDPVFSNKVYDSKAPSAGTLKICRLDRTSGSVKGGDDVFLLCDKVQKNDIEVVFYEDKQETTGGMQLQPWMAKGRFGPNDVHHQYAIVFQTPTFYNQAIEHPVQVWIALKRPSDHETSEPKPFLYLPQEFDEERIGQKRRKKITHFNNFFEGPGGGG
# [1] = molecular target: T3, GST-Nv-NF-kB (Cys allele) (Nematostella vectensis, UniProt E5G601 2-411)
# T3 sequence: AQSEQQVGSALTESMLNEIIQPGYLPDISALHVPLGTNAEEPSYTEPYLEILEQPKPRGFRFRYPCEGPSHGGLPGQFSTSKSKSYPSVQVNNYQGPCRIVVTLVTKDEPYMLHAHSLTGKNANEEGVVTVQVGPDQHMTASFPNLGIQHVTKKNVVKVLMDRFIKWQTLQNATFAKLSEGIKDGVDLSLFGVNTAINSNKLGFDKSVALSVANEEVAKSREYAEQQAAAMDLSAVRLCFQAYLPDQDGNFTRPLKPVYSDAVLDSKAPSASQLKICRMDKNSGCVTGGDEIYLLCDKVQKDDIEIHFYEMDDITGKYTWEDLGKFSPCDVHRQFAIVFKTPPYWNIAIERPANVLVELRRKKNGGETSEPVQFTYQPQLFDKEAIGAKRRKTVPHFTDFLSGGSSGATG
# GST-Hu-p50 = GST-Hu-p50 (Homo sapiens, UniProt P19838 7-356)
# Sequence of GST-Hu-p50 (P19838 7-356): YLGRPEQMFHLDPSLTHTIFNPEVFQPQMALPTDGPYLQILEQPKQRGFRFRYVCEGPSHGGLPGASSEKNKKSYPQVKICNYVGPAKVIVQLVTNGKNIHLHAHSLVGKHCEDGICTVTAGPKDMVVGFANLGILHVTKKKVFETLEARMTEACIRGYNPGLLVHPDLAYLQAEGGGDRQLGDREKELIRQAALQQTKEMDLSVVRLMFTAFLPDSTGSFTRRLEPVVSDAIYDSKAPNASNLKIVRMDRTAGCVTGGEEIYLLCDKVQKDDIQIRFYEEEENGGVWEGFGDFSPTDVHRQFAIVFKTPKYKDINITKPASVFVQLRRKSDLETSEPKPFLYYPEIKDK
# [2] = molecular target: T4, GST-Nv-NF-kB (Ser allele) (Nematostella vectensis, UniProt A7UNT2 2-411)
# T4 sequence: T3 sequence with Q21R, C66S, S207N, E215Q, V217A, E225K, A268E, D399E
# GST-Co-NF-kB = molecular target: T5, GST-Co-NF-kB (Capsaspora owczarzaki, UniProt F1ARL5 200-546)
# T5 sequence: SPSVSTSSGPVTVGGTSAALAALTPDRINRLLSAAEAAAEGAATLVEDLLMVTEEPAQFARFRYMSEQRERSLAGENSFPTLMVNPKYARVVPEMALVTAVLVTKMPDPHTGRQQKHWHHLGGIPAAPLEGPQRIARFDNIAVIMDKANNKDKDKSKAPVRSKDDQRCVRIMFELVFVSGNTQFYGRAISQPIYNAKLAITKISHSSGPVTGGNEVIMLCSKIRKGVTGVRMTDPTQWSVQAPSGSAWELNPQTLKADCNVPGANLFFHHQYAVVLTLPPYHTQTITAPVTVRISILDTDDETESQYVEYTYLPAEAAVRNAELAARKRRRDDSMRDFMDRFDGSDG
# GST-Ap-NF-kB RHD = molecular target: T6, GST-Ap-NF-kB RHD (Exaiptasia pallida (Aiptasia), UniProt A0A913YAJ5 2-422)
# T6 sequence: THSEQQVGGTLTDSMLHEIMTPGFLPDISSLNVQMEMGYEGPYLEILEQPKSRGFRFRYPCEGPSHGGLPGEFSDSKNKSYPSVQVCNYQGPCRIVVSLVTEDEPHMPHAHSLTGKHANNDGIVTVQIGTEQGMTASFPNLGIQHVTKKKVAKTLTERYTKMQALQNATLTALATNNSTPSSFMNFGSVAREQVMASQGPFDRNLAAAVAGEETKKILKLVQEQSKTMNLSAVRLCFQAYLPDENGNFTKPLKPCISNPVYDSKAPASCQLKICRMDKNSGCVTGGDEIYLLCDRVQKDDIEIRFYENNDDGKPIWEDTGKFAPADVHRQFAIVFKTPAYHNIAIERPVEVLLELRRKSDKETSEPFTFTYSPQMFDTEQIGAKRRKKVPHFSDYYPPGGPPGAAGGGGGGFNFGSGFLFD
sequence,measurement,setting,value
CCGATTAACATCAGGACATCCCATGATGTTAATCGGGTCTTGATTCGCTTGACGCTGCTG,binding signal,GST-Dm-Relish,3.93 z-score
same,binding signal,GST-Aq-NF-kB,2.15 z-score
CCGATTAACATCAAAGGATTTCCTGATGTTAATCGGGTCTTGATTCGCTTGACGCTGCTG,binding signal,GST-Dm-Relish,1.74 z-score
same,binding signal,GST-Aq-NF-kB,1.01 z-score
CCGATTAACATCACGGGCATCCCTGATGTTAATCGGGTCTTGATTCGCTTGACGCTGCTG,binding signal,GST-Dm-Relish,5.06 z-score
same,binding signal,GST-Aq-NF-kB,3.09 z-score
CCGATTAACATCAGAGGAATTCCTGATGTTAATCGGGTCTTGATTCGCTTGACGCTGCTG,binding signal,GST-Dm-Relish,2.63 z-score
same,binding signal,GST-Aq-NF-kB,2.12 z-score
CCGATTAACATCAAAAAATTCCTTGATGTTAATCGGGTCTTGATTCGCTTGACGCTGCTG,binding signal,GST-Dm-Relish,2.73 z-score
same,binding signal,GST-Aq-NF-kB,2.21 z-score
CCGATTAACATCAGGAAAATCCATGATGTTAATCGGGTCTTGATTCGCTTGACGCTGCTG,binding signal,GST-Dm-Relish,1.26 z-score
same,binding signal,GST-Aq-NF-kB,2.69 z-score
CCGATTAACATCACGGAATTCCGTGATGTTAATCGGGTCTTGATTCGCTTGACGCTGCTG,binding signal,GST-Dm-Relish,1.22 z-score
same,binding signal,GST-Aq-NF-kB,1.25 z-score
CCGATTAACATCAGGATTTTCCATGATGTTAATCGGGTCTTGATTCGCTTGACGCTGCTG,binding signal,GST-Dm-Relish,1.28 z-score
same,binding signal,GST-Aq-NF-kB,2.57 z-score
CCGATTAACATCAGGAAAAGTACTGATGTTAATCGGGTCTTGATTCGCTTGACGCTGCTG,binding signal,GST-Dm-Relish,4.26 z-score
same,binding signal,GST-Aq-NF-kB,1.14 z-score
CCGATTAACATCACGTGCTTTCCTGATGTTAATCGGGTCTTGATTCGCTTGACGCTGCTG,binding signal,GST-Dm-Relish,2.88 z-score
same,binding signal,GST-Aq-NF-kB,1.36 z-score
CCGATTAACATCACCGAGTTAGTTGATGTTAATCGGGTCTTGATTCGCTTGACGCTGCTG,binding signal,[1],1.15 z-score
same,binding signal,GST-Hu-p50,1.5 z-score
CCGATTAACATCAGGTAACTACCTGATGTTAATCGGGTCTTGATTCGCTTGACGCTGCTG,binding signal,GST-Dm-Relish,3.08 z-score
same,binding signal,GST-Aq-NF-kB,3.17 z-score
CCGATTAACATCAGGACTTTCCATGATGTTAATCGGGTCTTGATTCGCTTGACGCTGCTG,binding signal,GST-Dm-Relish,3.27 z-score
same,binding signal,GST-Aq-NF-kB,4.23 z-score
CCGATTAACATCACCTGGTCGGGTGATGTTAATCGGGTCTTGATTCGCTTGACGCTGCTG,binding signal,[2],1.03 z-score
same,binding signal,GST-Co-NF-kB,1.5 z-score
same,binding signal,GST-Dm-Relish,1.13 z-score
same,binding signal,GST-Hu-p50,2.04 z-score
CCGATTAACATCACGGGCAGTGGTGATGTTAATCGGGTCTTGATTCGCTTGACGCTGCTG,binding signal,GST-Co-NF-kB,1.25 z-score
same,binding signal,GST-Dm-Relish,1.02 z-score
same,binding signal,GST-Hu-p50,1.37 z-score
CCGATTAACATCAAGTACCAGGGTGATGTTAATCGGGTCTTGATTCGCTTGACGCTGCTG,binding signal,GST-Ap-NF-kB RHD,1.05 z-score
CCGATTAACATCACCCCGCATGCTGATGTTAATCGGGTCTTGATTCGCTTGACGCTGCTG,binding signal,GST-Ap-NF-kB RHD,1.75 z-score
same,binding signal,GST-Co-NF-kB,1.97 z-score
same,binding signal,GST-Hu-p50,1.34 z-score
CCGATTAACATCAGCAATGTAGGTGATGTTAATCGGGTCTTGATTCGCTTGACGCTGCTG,binding signal,GST-Hu-p50,1.13 z-score
CCGATTAACATCAGGAAATTGCCTGATGTTAATCGGGTCTTGATTCGCTTGACGCTGCTG,binding signal,[1],1.05 z-score
same,binding signal,GST-Hu-p50,1.3 z-score
CCGATTAACATCACCAGGTTAGGTGATGTTAATCGGGTCTTGATTCGCTTGACGCTGCTG,binding signal,[1],1.1 z-score
same,binding signal,[2],1.85 z-score
same,binding signal,GST-Dm-Relish,1.36 z-score
same,binding signal,GST-Hu-p50,3.09 z-score
